We go through 41 compounds from the antibiotic and cytotoxicity screens of Wong et al. (2023).

About 1,500 (3.8%) of roughly 39,000 compounds were called active. This excerpt belongs to a sample that is enriched for actives.

The subject of the test is HSkMC (human skeletal muscle cells). Description: cytotoxicity call (relative viability < 0.9). Conditions: 10 µM.
`O=C(CN1CCOCC1)NCC[C@H]1CC[C@H](NC(=O)c2ccccc2F)[C@H](CO)O1`: the cytotoxicity call is “inactive”.
The value for `Cc1nnnn1CC(=O)Nc1ccc(F)cc1` was “inactive”; that for `COc1ccc(NC(=O)Nc2ccc3c(c2)CC(=O)N([C@H](C)CO)C[C@@H](C)[C@H](CN(C)Cc2ccc(Cl)c(Cl)c2)O3)cc1` was “inactive”; that for `C[C@H](CO)N1C[C@H](C)[C@H](CN(C)S(=O)(=O)c2ccc(F)cc2)Oc2ccc(NS(=O)(=O)c3ccc(F)cc3)cc2C1=O` was “inactive”.
The value for `CC(C)NC(=O)Nc1ccc2c(c1)C(=O)N([C@@H](C)CO)C[C@@H](C)[C@@H](CN(C)C(=O)Nc1ccc(C(F)(F)F)cc1)OCCCC[C@@H](C)O2` was “inactive”; that for `C[C@@H]1CN([C@@H](C)CO)C(=O)c2cc(NS(=O)(=O)c3ccc(F)cc3)ccc2O[C@@H](C)CCCCO[C@@H]1CN(C)S(=O)(=O)c1cn(C)cn1` was “inactive”; that for `C[C@H](CO)N1C[C@H](C)[C@@H](CN(C)C(=O)Nc2cccc3ccccc23)Oc2c(NC(=O)Nc3ccc(C(F)(F)F)cc3)cccc2C1=O` was “inactive”.
As for `COc1ccc(S(=O)(=O)Nc2ccc3c(c2)C(=O)N([C@H](C)CO)C[C@H](C)[C@H](CN(C)Cc2ccc(C(=O)Nc4ccccc4N)cc2)OCCCC[C@@H](C)O3)cc1`, the entry is “inactive”; as for `COc1cccc2c1C(=O)c1c(O)c3c(c(O)c1C2=O)CC(O)(C(=O)CO)CC3OC1CC(N)C(O)C(C)O1.Cl` (stereo not given), “inactive”.
As to `Cn1cc(CN2CCC(C(=O)N[C@@H](c3ccc(F)cc3)c3ccc4ccccc4n3)CC2)c2ccccc21`, the cytotoxicity call is “active”.
As for `CO[C@H]1O[C@H](CO)[C@@H](OC(=O)Nc2ccc3c(c2)OCO3)[C@H](OC(=O)Nc2ccc3c(c2)OCO3)[C@@H]1OC(=O)Nc1ccc2c(c1)OCO2`, the entry is “inactive”; as for `Cc1ccc(S(=O)(=O)Nc2ccc3c(c2)C(=O)N([C@H](C)CO)C[C@H](C)[C@H](CN(C)CC2CCCCC2)OCCCC[C@H](C)O3)cc1`, “active”.
In the case of `C[C@H]1CN([C@@H](C)CO)C(=O)Cc2cc(NC(=O)C3CCCCC3)ccc2O[C@@H]1CN(C)Cc1ccc(-c2ccccc2)cc1`, the cytotoxicity call is “inactive”.
As for `O=C(CCCN1CCC(O)(c2ccc(Br)cc2)CC1)c1ccc(F)cc1`, the entry is “inactive”; as for `C[C@@H](Nc1nc(=O)cc(F)[nH]1)C(=O)O`, “inactive”.
As for `C[C@H]1CN([C@@H](C)CO)C(=O)Cc2cc(NS(C)(=O)=O)ccc2O[C@H]1CN(C)S(C)(=O)=O`, the entry is “inactive”; as for `O=C(C[C@@H]1CC[C@H]2[C@@H](COC[C@@H](O)CN2S(=O)(=O)c2ccc(Cl)cc2)O1)NCCN1CCCC1`, “inactive”; as for `COc1ccc(NC(=O)Nc2cccc3c2O[C@@H](CN(C)Cc2ccc(Cl)c(Cl)c2)[C@@H](C)CN([C@H](C)CO)C3=O)cc1`, “inactive”.
The value for `COc1ccc([Si](C)(C)[C@@H]2[C@@H](CCO)O[C@]3(C(=O)N(Cc4ccc(N(C=O)c5ccccc5)cc4)c4ccccc43)[C@H]2C)cc1` was “inactive”; that for `CC(NCCc1ccc(O)cc1)C(O)c1ccc(O)cc1.Cl` (stereo not given) was “inactive”.
In the case of `Cc1noc(C)c1NC(=O)Nc1cccc2c1O[C@@H](CN(C)Cc1ccc(Oc3ccccc3)cc1)[C@@H](C)CN([C@H](C)CO)C2=O`, the cytotoxicity call was “inactive”.
The value for `CC(C)[C@H]1CC[C@@H](C)C[C@@H]1NC(=O)c1cccc2ccccc12` was “inactive”; that for `COc1ccc(cc1)CN1C[C@]2(CCN(CC2)C(=O)Nc2cccc(c2)F)c2c([nH]c3cc(ccc23)OC)[C@@H]1CO` was “inactive”; that for `Cc1noc(C)c1NC(=O)Nc1ccc2c(c1)C(=O)N([C@H](C)CO)C[C@H](C)[C@H](CN(C)Cc1ccncc1)OCCCC[C@@H](C)O2` was “inactive”.
Regarding `COc1ccc(S(=O)(=O)Nc2ccc3c(c2)CC(=O)N([C@@H](C)CO)C[C@H](C)[C@H](CN(C)S(=O)(=O)c2ccc(F)cc2)O3)cc1`, the cytotoxicity call was “inactive”.
As to `C[C@@H]1CCCCO[C@@H](CN(C)Cc2ccccc2)[C@@H](C)CN([C@@H](C)CO)C(=O)c2cc(NC(=O)Nc3cccc4ccccc34)ccc2O1`, the cytotoxicity call was “inactive”.
The value for `C[C@@H]1CN([C@H](C)CO)C(=O)Cc2cc(NC(=O)CCCN(C)C)ccc2O[C@H]1CN(C)Cc1ccc(Oc2ccccc2)cc1` was “inactive”.
Turning to `C[C@@H]1COCC(=O)N1`, the cytotoxicity call is “inactive”.
With `COc1cc(NC(=O)Cn2cnc3c2c(=O)n(C)c(=O)n3C)cc(OC)c1OC`, the cytotoxicity call was “inactive”.
Take `C[C@@H]1CCCCO[C@@H](CN(C)Cc2ccc(C(F)(F)F)cc2)[C@H](C)CN([C@H](C)CO)C(=O)c2cc(NC(=O)c3ccccc3)ccc2O1`: the cytotoxicity call is “inactive”.
`C[C@@H]1CN([C@H](C)CO)C(=O)Cc2cc(NC(=O)Nc3ccccc3)ccc2O[C@@H]1CN(C)Cc1ccc(C(F)(F)F)cc1`: the cytotoxicity call is “active”.
Regarding `C[C@@H]1CN([C@@H](C)CO)C(=O)c2cc(NC(=O)Nc3cccc4ccccc34)ccc2O[C@@H](C)CCCCO[C@@H]1CN(C)CC1CCCCC1`, the cytotoxicity call is “active”.
The value for `Cc1noc(C)c1NC(=O)Nc1ccc2c(c1)C(=O)N([C@@H](C)CO)C[C@H](C)[C@@H](CN(C)C(=O)Nc1cccc3ccccc13)OCCCC[C@H](C)O2` was “inactive”; that for `Cc1ccc2[nH]c(=O)c(C3=NN(C(=O)CCC(=O)O)[C@H](c4ccc(Br)cc4)C3)c(-c3ccccc3)c2c1` was “inactive”.
The value for `C[C@H]1CCCCO[C@@H](CN(C)CC2CCCCC2)[C@@H](C)CN([C@@H](C)CO)C(=O)c2cc(NC(=O)Nc3ccc(C(F)(F)F)cc3)ccc2O1` was “active”; that for `C[C@H]1CN([C@@H](C)CO)C(=O)c2cccc(NC(=O)c3ccc(-c4nccs4)cc3)c2O[C@H]1CN(C)Cc1ccc(Cl)c(Cl)c1` was “inactive”.
The value for `C[C@@H]1CN([C@H](C)CO)C(=O)CCCn2cc(nn2)CO[C@H]1CN(C)C(=O)Nc1ccccc1C(F)(F)F` was “inactive”; that for `COc1cc(N2CCC(N)CC2)ccc1Nc1ncc(Cl)c(-c2c[nH]c3ccccc23)n1` was “active”; that for `C[C@@H]1CN([C@@H](C)CO)C(=O)c2cc(NS(=O)(=O)c3ccc(F)cc3)ccc2O[C@@H](C)CCCCO[C@H]1CN(C)C(=O)Nc1cccc2ccccc12` was “inactive”.
For the compound `CCC(=O)Nc1ccc(Cl)cc1`, the cytotoxicity call is “inactive”.
Take `C[C@@H]1CN([C@@H](C)CO)C(=O)c2cc(NC(=O)Nc3ccc(C(F)(F)F)cc3)ccc2O[C@@H](C)CCCCO[C@H]1CN(C)Cc1ccc2c(c1)OCO2`: the cytotoxicity call was “active”.
